From PubChem BioAssay (EPA / NIEHS)
Calls of active or inactive are those of the source. The calls were made as follows: active = hit-call score of the fitted dose curve at least 0.9, where 1 is the maximum; inactive = score below 0.9.

test: ATG_GLI_CIS: Attagene CIS-FACTORIAL HepG2 Assay for human Zinc Finger Protein GLI1 (AID 2282945); details: HepG2, Attagene cis-factorial reporter mRNA, GLI element; actives raise or lower the signal
Description: ATG_CIS is a cell-based, multiplexed-readout assay that uses HepG2, a human liver cell line, with measurements taken at 24 hours after chemical dosing in a 24-well plate.ATG_GLI_CIS is one of 52 assay component(s) measured or calculated from the ATG_CIS assay. It is designed to make measurements of mRNA induction, a form of inducible reporter, as detected with fluorescence intensity signals by Reverse transcription polymerase chain reaction (RT-PCR) and Capillary electrophoresis technology.Data from the assay component ATG_GLI_CIS was analyzed into 1 assay endpoint. This assay endpoint, ATG_GLI_CIS, was analyzed with bidirectional fitting relative to DMSO as the negative control and baseline of activity. Using a type of inducible reporter, measures of mRNA for gain or loss-of-signal activity can be used to understand the reporter gene at the transcription factor-level as they relate to the gene GLI1. Furthermore, this assay endpoint can be referred to as a primary readout, because this assay has produced multiple assay endpoints where this one serves a reporter gene function. To generalize the intended target to other relatable targets, this assay endpoint is annotated to the dna binding intended target family, where the subfamily is zinc finger.
Human liver HepG2 cells are transiently transfected with multiple reporter transcription units (MRTUs) in 6-well plates using FuGene 6 reagent (Roche; 3 ml FuGene/1 mg DNA). The MRTU constructs are regulated by a cis-regulating element (promoter). […] A major difference between the CIS and TRANS system is that in CIS activities of endogenous TFs are measured, whereas the TRANS assay evaluates changes in activities of exogenous, chimeric NR-Gal4 proteins. […] At the end of 24 hour incubation, total RNA was isolated using TriZol reagent (Invitrogen). The isolated RNA is then reverse-transcribed using oligo(dT) primer and Mo-MLV reverse transcriptase (Invitrogen) with DNAse I (Ambion) treatment for 30 min. The one-tenth of the produced cDNA was amplified by PCR using Taq DNA polymerase (Invitrogen) and two reporter sequence-specific primers. The PCR products were fluorescently labeled by primer extension with 6-arboxyfluorescein (6-FAM) 5'-labeled reporter sequence-specific primer (2 min at 95 C, 20 s at 68 C and 10 min at 72 C) and these products were digested with 5U of HpaI (New England Biolabs) for 2h at 37 C. The fragments were purified using Qiaquick PCR columns (Qiagen), analyzed on an ABI 3130xL genetic analyzer (Applied Biosystems) with peak positions identified by using a set of X-rhodamine (ROX)-labeled MapMarker1000 molecular weight standards (BioVentures). The raw capillary electrophoresis data was processed using Attagraph software (Attagene).

For `CCOC(=O)CCC(=O)OCC`, which outcome is on record?
Its outcome is “inactive”.

For `O=c1[nH]cc(F)c(=O)[nH]1`, which outcome is on record?
Its outcome is “inactive”.

With `Cc1c(C(=O)O)c(O)cc2c1C(=O)c1c(O)c([C@@H]3O[C@H](CO)[C@@H](O)[C@H](O)[C@H]3O)c(O)c(O)c1C2=O` as the compound, how does the outcome read?
The outcome was “inactive”.

For `CC(=O)OC/C=C(\C)CCC=C(C)C`, which outcome is on record?
The outcome was “inactive”.

For `O=C(OCCCCCOC(=O)c1ccccc1)c1ccccc1`, which outcome is on record?
The outcome was “inactive”.

For `CC(=O)C(C)=CC1C(C)=CCCC1(C)C` (stereo not given), which outcome is on record?
Its outcome is “inactive”.

Which outcome does the source give for `COCCOCCOC` here?
Its outcome is “inactive”.

Which outcome does the source give for `Cc1ccccc1Cl` here?
Its outcome is “inactive”.

For `CC(C)(C)c1cc(O)c(C(C)(C)C)cc1O`, which AC50 is on record?
Its AC50 is 114 µM (active).

Which outcome does the source give for `Nc1ccc2c(c1)C(=O)c1ccccc1C2=O` here?
Its outcome is “inactive”.

For `Nc1ccc(S(=O)(=O)c2ccc(N)cc2)cc1`, which outcome is on record?
Its outcome is “inactive”.

For `Cc1cc(=O)[nH]c(=S)[nH]1`, which outcome is on record?
Its outcome is “inactive”.

For `Cc1ccc(Cl)cc1`, which outcome is on record?
Its outcome is “inactive”.

For `COc1cccc2c1C(=O)c1c(O)c3c(c(O)c1C2=O)C[C@@](O)(C(=O)CO)C[C@@H]3O[C@H]1C[C@H](N)[C@H](O)[C@H](C)O1`, which AC50 is on record?
Its AC50 is 1.25 µM (active).

For `COc1ccc(S(=O)(=O)N2C(=O)[C@@](c3ccccc3OC)(N3C[C@H](O)C[C@H]3C(=O)N(C)C)c3cc(Cl)ccc32)c(OC)c1`, which AC50 is on record?
Its AC50 is 125 µM (active).

For `Cc1ccc2ncccc2c1`, which outcome is on record?
Its outcome is “inactive”.

Which outcome does the source give for `NCC1(Cc2noc(=O)[nH]2)CCCCC1` here?
The outcome was “inactive”.

With `C1CCC(SSC2CCCCC2)CC1` as the compound, how does the outcome read?
The outcome was “inactive”.

Which outcome does the source give for `Cc1cccc(C)c1O` here?
Its outcome is “inactive”.

Which outcome does the source give for `C[C@]12C=CC(=O)C=C1CC[C@@H]1[C@@H]2C(=O)C[C@@]2(C)[C@H]1CC[C@]2(O)C(=O)CO` here?
The outcome was “inactive”.

Which outcome does the source give for `CCCCCCCCCCCCCCCCCC(=O)O` here?
Its outcome is “inactive”.

Which outcome does the source give for `COCCOC[C@H](CC1(C(=O)NC2CCC(C(=O)O)CC2)CCCC1)C(=O)Oc1ccc2c(c1)CCC2` (stereo not given in full) here?
The outcome was “inactive”.

With `c1cc(-c2ccncc2)ccn1` as the compound, how does the outcome read?
The outcome was “inactive”.

For `CCCCCCCCCCCCCCCC`, which outcome is on record?
Its outcome is “inactive”.

With `Cc1ccc(C(C)C)c(O)c1` as the compound, how does the outcome read?
Its outcome is “inactive”.

Which outcome does the source give for `CCOc1ccc2c(c1)C(C)=CC(C)(C)N2` here?
Its outcome is “inactive”.

Which outcome does the source give for `Cc1ccc(N(C)C)cc1` here?
Its outcome is “inactive”.

Which outcome does the source give for `Cc1oc(-c2ccccc2)nc1CCOc1cccc2c1ccn2CCC(=O)O` here?
The outcome was “inactive”.

For `CCCCCCCCCCCCCO`, which outcome is on record?
The outcome was “inactive”.

For `CCCCCCOCCO`, which outcome is on record?
Its outcome is “inactive”.

With `NS(=O)(=O)c1cc2c(cc1Cl)NCNS2(=O)=O` as the compound, how does the outcome read?
The outcome was “inactive”.

For `COc1ccc(C)cc1N`, which outcome is on record?
Its outcome is “inactive”.

For `Nc1ccccc1N`, which outcome is on record?
The outcome was “inactive”.

Which outcome does the source give for `CCCCN(CCCC)CCCC` here?
Its outcome is “inactive”.

For `O=[N+]([O-])C(CO)(CO)CO`, which outcome is on record?
The outcome was “inactive”.

For `O=C(O)CCCCC(=O)O`, which outcome is on record?
The outcome was “inactive”.

With `O=c1c(O)c(-c2ccc(O)c(O)c2)oc2cc(O)cc(O)c12` as the compound, how does the outcome read?
The outcome was “inactive”.

With `C[Si]1(C)O[Si](C)(C)O[Si](C)(C)O[Si](C)(C)O1` as the compound, how does the outcome read?
Its outcome is “inactive”.

For `Oc1ccc2ccccc2c1N=Nc1ccccc1`, which outcome is on record?
Its outcome is “inactive”.

For `Oc1ccc2c(c1)OC[C@@H](N1CCC(O)(c3ccc(F)cc3)CC1)[C@H]2O`, which outcome is on record?
The outcome was “inactive”.
